Screens (PubChem BioAssay)
A selection: hits, their analogues and other compounds. The true share with any hit is near 31%.
CYP2C19 inhib – blockers of cytochrome P450 2C19 activity – biochemical, luminescence, ADME assay, primary screen; CYP2C19 Supersomes, luciferin-H EGE luminescence, 30 min; inhibition, % at 5 µM; actives 21% (n = 96,000);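 active means CYP2C19 inhibition above a set limit at 5 µM in the primary screen, cut at about 50% in these data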
Target sequence (P33261 whole entry, looked up): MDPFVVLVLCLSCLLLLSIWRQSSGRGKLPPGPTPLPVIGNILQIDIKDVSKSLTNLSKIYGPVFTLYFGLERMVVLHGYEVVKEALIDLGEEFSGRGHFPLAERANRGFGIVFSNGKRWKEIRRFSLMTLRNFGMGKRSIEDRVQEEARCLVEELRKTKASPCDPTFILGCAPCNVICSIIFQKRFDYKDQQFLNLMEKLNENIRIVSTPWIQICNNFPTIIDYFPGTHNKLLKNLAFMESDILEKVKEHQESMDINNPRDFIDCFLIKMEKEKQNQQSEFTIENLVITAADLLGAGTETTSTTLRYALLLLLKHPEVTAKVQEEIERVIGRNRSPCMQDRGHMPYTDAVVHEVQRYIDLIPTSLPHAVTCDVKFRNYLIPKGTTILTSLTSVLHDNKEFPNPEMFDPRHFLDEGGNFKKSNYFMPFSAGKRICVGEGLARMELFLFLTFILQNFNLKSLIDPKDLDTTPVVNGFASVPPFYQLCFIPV
CYP2C9 inh – blockers of cytochrome P450 2C9 activity – biochemical, luminescence, ADME assay, primary screen; actives 20% (n = 96,000); CYP2C9 Supersomes, luciferin-H conversion; inhibition, % at 5 µM;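 active means blocking of liver enzyme CYP2C9 beyond about 50% at 5 µM, limit read from the data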
CYP2C9 activ – human CYP2C9 activators, primary screen, biochemical, luminescence; AID 1024, 2008; actives 1.4% (n = 96,000); activation factor at 5 µM; recombinant CYP2C9, luciferin-H conversion; active compounds read high; factor 1 = untreated enzyme, 0 = blocked;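 active means activation factor of 2 or more for CYP2C9 at a 5 µM dose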
CYP2C19 act – human CYP2C19 activators, primary screen, biochemical, luminescence; activation factor at 5 µM; recombinant CYP2C19, luciferin-H EGE luminescence; active compounds read high; 0 = fully inhibited enzyme, 1 = untreated enzyme; 96,000 tested, under 10 active;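 active means activation factor of at least 2 at 5 µM in the primary screen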
Hits are given with their value; 0 = inactive.

SMILES	CYP2C19 inhib	CYP2C9 inh	CYP2C9 activ	CYP2C19 act
Cc1cc(C(F)(F)F)nc(SCC(=O)NC2CC3CCC2C3)n1 (configuration not stated)	83	0	2.1	0
CCOc1ccc(OCC)c(NC(=O)C2CCN(c3ncccn3)CC2)c1	0	51.8	0	0
C#Cc1ccc(C(=O)Nc2cc(C(N)=O)ccc2N2CCOCC2)cc1	0	0	0	0
COC(=O)c1cccc(NC(=S)NCc2ccc(Cl)cc2)c1	0	0	0	0
O=C1CC(Nc2ccccc2)C(=O)N1c1ccc(N2CCOCC2)cc1 (configuration not stated)	0	0	0	0
O=c1nc2n(c3c4c(sc13)CCC4)CCC2	0	0	0	0
Cc1ccc(N(C(=O)C2CCCC2)C2C=CS(=O)(=O)C2)cc1C (configuration not stated)	0	0	0	0
COC(=O)c1ccc(NC(=O)CN2CCN(c3ccccc3)CC2)cc1	0	0	0	0
O=C(c1csc2c1CCCCC2)N1CCN(c2ncccn2)CC1	88	89	0	0
CC(=O)Oc1ccc2ccccc2c1C(NC(=O)Cc1ccccc1)c1ccccc1 (configuration not stated)	61.2	67.1	0	0
CC(C)OC(=O)CCCN1C(=O)c2ccc(N)cc2C1=O	74	0	0	0
Cc1ccc(Cc2cnc(NC(=O)/C(C#N)=C/c3ccc(-c4ccccc4[N+](=O)[O-])o3)s2)cc1	0	54.5	0	0
Cc1cc(C)nc(N(C#N)Cc2cccc3ccccc23)n1	59.4	0	2.9	0
O=c1[nH][nH]c(C(F)(F)F)c1C=NCc1ccc(Cl)cc1	58	0	0	0
COc1cccc(C2C(C(=O)Nc3cccnc3)=C(C)Nc3nnnn32)c1OC (configuration not stated)	0	0	0	0
O=C(c1ccc2c(=O)n(-c3ccccc3)c(=O)[nH]c2c1)N1CCN(c2ccc(F)cc2)CC1	0	0	0	0
COc1ccc(C(=O)/C=C\N2CCOCC2)cc1	0	0	0	0
CC(C)(CN1CCCCC1)NS(=O)(=O)c1ccc(Cl)cc1	54.6	0	0	0
O=C(O)c1ccccc1OCCOCCOc1ccccc1C(=O)O	0	0	0	0
CCOc1cc(-c2nc(-c3ccc(C)nc3OCC)no2)cc(OCC)c1OCC	0	0	0	0
CCCn1c(SCC(=O)Nc2sc(C)c(C)c2C#N)nnc1C(C)C	75	0	0	0
Cc1cccc(C)c1OCCn1nc(C(=O)O)c2ccccc2c1=O	0	0	0	0
COc1ccc(OC)c(-c2cc(C(=O)N3CCN(c4ccccc4)CC3)no2)c1	76.4	0	0	0
O=S(=O)(NC12CC3CC(CC(C3)C1)C2)c1ccc(F)cc1	88	83	0	0
COc1cccc(CN2C(=O)CN(C3CCCCC3)C(=O)C2c2ccc(F)cc2)c1 (configuration not stated)	0	0	0	0
SMILES	CYP2C19 inhib	CYP2C9 inh	CYP2C9 activ	CYP2C19 act
O=C(CCCOc1ccc(Cl)cc1Cl)N/N=C\C1CCCCC1	92	0	0	0
Cc1c(NC(=O)c2ccc3c(c2)OCO3)cccc1-c1nc2ccccc2o1	0	69	0	0
CC(Sc1nc2ccccc2s1)C(=O)Nc1nnc(C(C)C)s1 (configuration not stated)	0	66	0	0
COc1ccc(S(=O)(=O)N(CC(=O)Nc2cccnc2)c2ccccc2OC)cc1	54	94	0	0
O=C(Nc1ccccc1)c1sc2cc(C(F)(F)F)cnc2c1-c1cccs1	52	74	0	0
Cc1ccc(C)c(NC(=O)C2CC(O)CN2C(=O)OC(C)(C)C)c1 (configuration not stated)	0	0	0	0
CCCc1ccc(Oc2cn[nH]c2-c2ccc(O)c(C)c2O)cc1	98.2	98.6	0	0
COc1ccc2[nH]c(=O)c(CN(CCc3cccc(C)c3)C(C)=O)cc2c1	86	63	0	0
O=C(NCc1ccc2c(c1)OCO2)c1cnc2ccccn2c1=O	66	0	0	0
COc1ccc(Br)cc1C(=O)Nc1cccc(C)c1	0	0	0	0
CCOc1ccccc1C1NC(=O)NC(C)=C1C(=O)OC1CCCCC1 (configuration not stated)	0	0	0	0
O=C(NCC(=O)N(c1ccccc1F)C(C(=O)NCC1CCCO1)c1ccccc1)c1ccco1 (configuration not stated)	0	0	0	0
CC1CCN(c2ncnc3c2cnn3Cc2ccc(Cl)cc2)CC1	0	76	0	0
CCOc1ccccc1NC(=O)CSc1nnc(-c2ccco2)n1Cc1ccco1	86.5	57.9	0	0
FC(F)(F)c1cccc(NC(=S)NCCc2ccccn2)c1	0	0	0	0
CCOC(=O)N1CCN(CC(=O)Nc2ccc(OC)cc2)CC1	0	0	0	0
CCCn1c(SCC(=O)N2c3ccccc3CCc3ccccc32)nc2c1c(=O)n(C)c(=O)n2C	0	0	0	0
COC(=O)c1sccc1NC(=O)c1cc(C)on1	0	0	0	0
Cc1ccccc1-c1nc(S(=O)(=O)c2ccc(Cl)cc2)c(NCCN2CCOCC2)o1	0	0	0	0
CCCCSc1nnc(-c2ccccc2N)c(=O)[nH]1	0	0	0	0
C=CCOc1c(Br)cc(CNn2nnnc2N)cc1OC	70	0	0	0
O=S(=O)(c1ccccc1)N1CCN(c2nnnn2-c2ccccc2)CC1	51	0	0	0
COc1ccc(N2CCN(S(=O)(=O)c3cccs3)CC2)cc1	77	0	0	0
CCCCNC(=O)c1cc2c(-c3ccc(Cl)cc3)nn(C)c2s1	0	59.0	0	0
[O-]/[N+](=C/c1ccc(F)cc1)c1ccc(Cl)cc1	0	0	0	0
SMILES	CYP2C19 inhib	CYP2C9 inh	CYP2C9 activ	CYP2C19 act
CCOc1ccc(-c2nnc(-c3snc(-c4ccc(F)cc4)c3N=CN(C)C)o2)cc1	0	0	0	0
Cc1cc(OC(=O)CNC(=O)OC(C)(C)C)c2c(C)cc(=O)oc2c1	0	0	0	0
C=CCn1c(CCNC(=O)c2cccs2)nnc1SCC(=O)c1cccc([N+](=O)[O-])c1	0	0	0	0
O=C(CCC(=O)N(Cc1ccco1)C(C(=O)NC1CCCC1)c1ccncc1)Nc1cccnc1 (configuration not stated)	75	61	0	0
O=c1oc2ccccc2c(Nc2cccc(O)c2)c1[N+](=O)[O-]	91	0	0	0
O=C(CSc1nc2c(sc3ccccc32)c(=O)n1CCc1ccccc1)NCc1ccco1	0	52	0	0
CCCn1c(=O)c(C(=O)Nc2cnccn2)c(O)c2ccccc21	0	0	0	0
CCn1c(O)c(N=NC2=NC(=O)CS2)c2ccccc21	0	0	0	0
Nn1c(SCC(=O)Nc2ccc3c(c2)OCO3)nnc1-c1ccc(Cl)cc1	0	0	0	0
O=C1c2ccccc2C(=O)N1CCCCN(C(=O)c1ccco1)c1ccc(Cl)cc1	57	82	0	0
CCOc1ccc(NC(=O)c2nn(C)cc2Br)cc1	0	0	2.1	0
